Measured values as given in PubChem BioAssay AID1220 (Sanford-Burnham Center for Chemical Genomics, 2008).
“And” between values parts separate entries of the source, which are not always exact repeats. Equal entries are not always repeated. Screen size: about 190,000 compounds; about 1,300 (0.68%) were called active. Cut-off read from the data, not from the text of the source: active = inhibition above about 50%; inactive = the rest. For the sample, actives were picked, then their nearest neighbours and some compounds at random.

Each compound was assayed against Mannose-6-phosphate isomerase (Homo sapiens) (UniProt P34949) (assay: human PMI inhibitors, high substrate, primary screen, biochemical, fluorescence intensity, high mannose 6-phosphate (AID 1220)). Conditions: recombinant PMI enzyme, coupled fluorescence intensity; at 20 µM; active compounds read high.
Chain of Mannose-6-phosphate isomerase (Homo sapiens) (P34949 whole entry, looked up): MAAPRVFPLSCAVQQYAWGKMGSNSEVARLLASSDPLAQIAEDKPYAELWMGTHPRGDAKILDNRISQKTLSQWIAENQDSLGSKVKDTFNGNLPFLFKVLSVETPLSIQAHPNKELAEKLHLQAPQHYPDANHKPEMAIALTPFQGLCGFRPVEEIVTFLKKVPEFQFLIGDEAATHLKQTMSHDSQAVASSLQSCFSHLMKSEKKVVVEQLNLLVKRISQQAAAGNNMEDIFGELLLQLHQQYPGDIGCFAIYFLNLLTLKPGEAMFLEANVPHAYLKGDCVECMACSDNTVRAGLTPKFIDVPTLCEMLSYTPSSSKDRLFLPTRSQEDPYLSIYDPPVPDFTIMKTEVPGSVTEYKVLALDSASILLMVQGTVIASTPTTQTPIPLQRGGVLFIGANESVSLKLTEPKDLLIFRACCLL

Structure (SMILES)	inhibition
CCc1ccc(N2CC(C(=O)N/N=C/c3cc([N+](=O)[O-])ccc3O)CC2=O)cc1 (stereo not drawn)	-15.8% (inactive)
c1cncc(-c2nnc(-c3cccnc3)nn2)c1	62.4% (active)
CC(=O)N1CC(c2ccccc2)C(c2ccc(Cl)cc2)=N1 (stereo not drawn)	11.8% (inactive)
O=C(O)C1CC=CCC1C(=O)Nc1cccc(C(=O)N2CCCCC2)c1 (stereo not drawn)	-20.1% (inactive)
O=C(CO/N=C/c1ccc(OC(F)F)cc1)NC1CCCC1	0.6% (inactive)
Cc1cc2n(n1)SC(Nc1cccc3ccccc13)N2 (stereo not drawn)	54.1% (active)
CCN(CC)c1ccc(/C=N/N(c2ccccc2)c2ccccc2)c(O)c1	30% (inactive)
CCC(CO)NCc1ccc(OCC(=O)Nc2cccc(C(F)(F)F)c2)c(OC)c1 (stereo not drawn)	-1.3% (inactive)
Cc1ccc(/C=N\NC(=O)C2COc3cc4ccccc4cc3O2)o1 (stereo not drawn)	0.7% (inactive)
COc1ccc(NC(=O)C(c2cc3c(cc2[N+](=O)[O-])OCO3)N2CCN(C=O)CC2)cc1 (stereo not drawn)	65.9% (active)
N#CC1=C(N)Oc2c(ccc3ccccc23)C1c1cccs1 (stereo not drawn)	3.4% (inactive)
CCCCNC(=O)N(C)c1nc2ccccc2s1	-3.1% (inactive)
Cc1c(OCC(F)(F)F)ccnc1CS(=O)c1nc2ccccc2[nH]1 (stereo not drawn)	4.7% (inactive) and 13.1% (inactive)
O=C(CNCc1ccncc1)Nc1cc(S(=O)(=O)N2CCCCC2)ccc1Cl	-89% (inactive)
COc1ccc(OCC(O)COc2ccc(OC)cc2)cc1	-1.9% (inactive)
O=c1c2c(nc3nc(NCc4cccc5ccccc45)[nH]n13)CCC2	55.7% (active)
Cc1ccc(Nc2nc3ccccc3c(=O)[nH]2)cc1C	-5% (inactive)
Cc1cccc[n+]1C1C(c2ccc([N+](=O)[O-])cc2)C(C#N)=C(C(=C=[N-])C#N)NC1(O)C1CC1 (stereo not drawn)	15.2% (inactive)
N#CC1=C(N)Oc2cc(O)ccc2C1c1cccs1 (stereo not drawn)	10.1% (inactive)
O=C(O)CNc1nc(Cl)ccc1[N+](=O)[O-]	13.4% (inactive)
COc1ccccc1N1CCN(Cc2cc(Br)c(O)c3ncccc23)CC1	43.7% (inactive)
O=C(NC1CC1)C1=C[C@H](C2CC2)C[C@H](OCCCCO)O1	0.3% (inactive)
Cc1sc2nc3c(SC(C)C(=O)O)cc(C(=O)c4ccccc4O)cn3c(=O)c2c1C (stereo not drawn)	69% (active)
COc1ccc(NC(=O)CSc2ncnc3c2cnn3Cc2ccccc2)cc1	8.2% (inactive)
CCOC(=O)CNC(=O)C1(c2ccccc2)CCCC1	3.8% (inactive)
COc1cnc(-c2ccccn2)nc1Oc1ccccc1	12.7% (inactive)
CCOC(=O)N1CCN(S(=O)(=O)c2ccc(C(=O)Nc3ccc4c(c3)C(=O)NC4=O)cc2)CC1	14.7% (inactive)

Structure (SMILES)	inhibition
COc1ccc2ccccc2c1C1CC(=O)N2CN(C)CSC2=C1C#N (stereo not drawn)	68.7% (active)
COc1ccc(OC)c(NC(=S)NCC(c2cccnc2)N2CCOCC2)c1 (stereo not drawn)	2.4% (inactive)
O=C1NC2=C(CCc3ccccc32)C(c2ccccc2)N1 (stereo not drawn)	2.3% (inactive)
Cc1cc(C)c2ccc(N)nc2c1O	26% (inactive)
Cc1ccc(Nc2nc(-c3c(C)nc4ccccn34)cs2)cc1	57.1% (active)
O=C1CC(=O)N(CCc2ccccc2)C(=O)N1CCc1ccccc1	7.8% (inactive)
CN(C)C(=O)c1ccc2c(c1)n(C)c(=O)n2C	-6.4% (inactive)
COc1cccc2c(=O)c(SC(F)(F)C(F)C(F)(F)F)c(C)[nH]c12 (stereo not drawn)	6.8% (inactive)
Clc1ccccc1-c1ccc(/C=N/n2cnnc2)o1	6.7% (inactive)
O=C(N/N=C/c1cc(Br)c(Br)o1)C(O)c1ccccc1 (stereo not drawn)	5.2% (inactive)
COc1ccc(OC)c2c1C(=O)c1ccccc1C2=O	-55.2% (inactive)
COc1ccc(CNC(=O)CSc2nnc3c(Cl)cc(C(F)(F)F)cn23)cc1OC	12.9% (inactive)
CCOC(=O)c1ccc(NC(=O)Nc2ccc3c4c(cccc24)C(=O)N3CC)cc1	53.1% (active)
O=C(CNc1ccccc1)c1ccc([N+](=O)[O-])cc1	-90.7% (inactive)
Cc1cc(NC(=O)c2ccc(Cl)cc2)n(CCOC(=O)c2ccc(Cl)cc2)n1	10.6% (inactive)
Cc1[nH]nc2ncc(C(=O)c3cc(F)ccc3O)cc12	-5.1% (inactive)
Oc1ccccc1NCC(O)Cn1ccc2ccccc21 (stereo not drawn)	55.3% (active)
COc1ccc(-n2c(C)cc(C(=O)COc3ccc(C)nc3[N+](=O)[O-])c2C)cc1	41% (inactive)
COc1ccc(NC(=O)Cn2nc3n(c2=S)CCC3)cc1	2.7% (inactive)
C#CCOCCOCCOCCNc1nc(N2CCN(C(=O)Cn3cc(CCCN=C(N)N)nn3)CC2)nc(N2CCN(C(=O)[C@H]([C@@H](C)CC)n3cc(CCCN=C(N)N)nn3)CC2)n1	-53.5% (inactive)
CC(NC(=O)C(Cc1ccccc1)NC(=O)c1ccccc1)C(=O)O (stereo not drawn)	-5.7% (inactive)
CCc1n[nH]c(=S)n1/N=C/c1cc(Br)c(OC)cc1OC	-2.2% (inactive)
Cc1ccnc(NC(=O)C(C)n2cc([N+](=O)[O-])cn2)c1 (stereo not drawn)	-10.1% (inactive)
CCOc1cc(/C=C2\C(=O)N(Cc3ccco3)C(C)=C2C(=O)OC)ccc1O	68.2% (active)
CC(/C=C/c1ccccc1)=N\Nc1ccccc1[N+](=O)[O-]	0.8% (inactive)
Cc1cc(F)ccc1NCc1ccccc1[N+](=O)[O-]	70% (active)
